# Reference: PubChem BioAssay AID1671448 (Corson Lab, School of Medicine, Indiana University, 2021)
# Hit rate of the full screen: of about 20,000 compounds, about 660 (3.3%) were called active.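 The calls were made as follows: active = enzyme reaction rate more than 3 SD below the solvent-only control wells on the same plate; inactive = the rest.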 The list comes from a sample in which actives are over-represented; it also holds similar structures and randomly drawn compounds.
# Target: Ferrochelatase, mitochondrial (Homo sapiens) (UniProt P22830)
# Sequence (P22830 whole entry, looked up): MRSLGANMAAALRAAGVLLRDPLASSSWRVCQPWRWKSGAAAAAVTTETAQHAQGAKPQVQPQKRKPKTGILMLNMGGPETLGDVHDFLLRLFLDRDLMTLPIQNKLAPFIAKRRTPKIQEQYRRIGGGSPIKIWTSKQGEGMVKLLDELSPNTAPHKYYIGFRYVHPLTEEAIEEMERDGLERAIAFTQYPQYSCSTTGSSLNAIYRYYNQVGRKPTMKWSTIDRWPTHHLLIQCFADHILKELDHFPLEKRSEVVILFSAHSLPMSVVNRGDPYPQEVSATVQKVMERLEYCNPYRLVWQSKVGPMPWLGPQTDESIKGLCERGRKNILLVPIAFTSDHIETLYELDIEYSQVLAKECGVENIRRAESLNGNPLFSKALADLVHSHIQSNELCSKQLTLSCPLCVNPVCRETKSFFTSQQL
# Test: FECH heme synthesis enzyme blockers – biochemical, purified FECH, Ni-mesoporphyrin absorbance, primary screen (AID 1671448)
# Details: Ni-mesoporphyrin absorbance 550 nm, screened at 10 µM (by protocol)
row,SMILES,outcome
1,CCCc1cc(=O)n2[nH]c(CNc3ccc(C)cc3C)nc2n1,inactive
2,Cc1c(F)cccc1NC(=O)CNC(c1ccccn1)C(F)(F)F (stereo unspecified),inactive
3,CCCN(CCC)C(=O)C1CCCN(c2ncnc3c2nc2n3CCCCC2)C1 (stereo unspecified),inactive
4,COc1ccccc1-c1nc(Cn2c(=O)c3cnc(-c4ccc(Cl)cc4)nc3n(C)c2=O)c(C)o1,inactive
5,CCCS(=O)(=O)N1CCC(n2c(C(F)(F)F)nc3cccnc32)CC1,inactive
6,CCn1c(=O)n(-c2ccc(C)c(C)c2)c2nc(-c3ccc(F)cc3F)nc(C(N)=O)c21,inactive
7,CCOc1ccc(NC(=O)Nc2c(C)nc3nc(C4CC4)[nH]n3c2=O)cc1,inactive
8,O=C(CN1CCN(Cc2ccccc2Cl)S1(=O)=O)Nc1ccc2c(c1)OCCO2,inactive
9,O=C(C1CCCN(C2CCN(Cc3cccnc3)CC2)C1)N1CC=CC1 (stereo unspecified),inactive
10,Cc1cccc(Cn2c(=O)c3cnc(-c4ccncc4)nc3n(C)c2=O)c1,inactive
11,CCc1cc(-c2nccn2CCCc2nn[nH]n2)on1,inactive
12,Cc1ccc(C)c(N2C(=O)N(Cc3cc(F)cc(F)c3)c3ccccc3S2(=O)=O)c1,active
13,CC(NC(=O)CCc1c[nH]c2ccccc12)c1cn2ncsc2n1 (stereo unspecified),inactive
14,CCC1=C(c2ccc(OC)cc2)S(=O)(=O)N(CC(=O)Nc2cccc(Cl)c2)C1=O,inactive
15,COc1ccccc1NC(=O)CN1CCN(Cc2ccccc2C)S1(=O)=O,inactive
16,COc1ccc(CNC(=O)CN2c3ccc(C(C)C)cc3-c3ccccc3S2(=O)=O)cc1,active
17,COc1ccc(C(=O)N2CCc3[nH]nc(-c4ccc(F)c(F)c4)c3C2)c(O)c1,inactive
18,CC(C)c1nc(CN(C)C(=O)c2cnn3ccn(C)c23)cs1,inactive
19,COCCN1CCCC(O)(CN2CCN(c3nc4ccccc4o3)CC2)C1=O (stereo unspecified),inactive
20,CCOC(=O)Cn1c(=O)n(-c2ccc(C)c(C)c2)c2nc(-c3cccc(F)c3F)nc(C(N)=O)c21,inactive
21,Cc1noc(C)c1CN(C)Cc1ccc(C2CCCO2)s1 (stereo unspecified),inactive
22,O=C(O)CC1CNCCN(C(=O)c2cccc(Oc3ccccc3)c2)C1 (stereo unspecified),inactive

row,SMILES,outcome
1,Cc1cccc(C(C(=O)NC2CCN(S(C)(=O)=O)CC2)N(C)C)c1 (stereo unspecified),inactive
2,COc1ccc(N2CCCS2(=O)=O)cc1NC(=O)COc1ccc(C)cc1,inactive
3,NC(=O)c1cccc(CC2CCN(C(=O)CCc3cn4ccccc4n3)C2)c1 (stereo unspecified),inactive
4,Cc1ccc(S(=O)(=O)N2CCN(c3cc(-c4cccc(F)c4)ncn3)CC2)cc1C,inactive
5,Cc1ccc(S(=O)(=O)N2CCN(c3cc(-c4ccc(F)cc4)ncn3)CC2)cc1C,inactive
6,CCCc1c(C)nc2ncnn2c1Sc1ccc(NS(=O)(=O)c2cc(C)cc(C)c2C)cc1,inactive
7,CCCCN(C)c1nc(Nc2ccc(OC)cc2)c2cnn(-c3ccccc3)c2n1,active
8,Cc1cc2cc(C(=O)NCCSCc3nc[nH]c3C)ccc2o1,inactive
9,O=C(NCc1ccccn1)C1CCN(c2ccc(-c3ccc(Br)s3)nn2)CC1,inactive
10,Nc1nc2c(c(-c3cccnc3)n1)CN(C(=O)c1cc(F)c(F)c(F)c1)C2,inactive
11,COc1ccccc1C(=O)Nc1ccccc1Sc1c(C)c(C)nc2nc(-c3ccccc3)nn12,inactive
12,Cc1cccc(CNC(=O)N2CCN(Cc3nc4cccnc4n3-c3ccc(F)cc3)CC2)c1,inactive
13,CCc1ccc(S(=O)(=O)N2CCN(Cc3nc4cccnc4n3-c3ccccc3)CC2)cc1,inactive
14,Cc1cccc(-c2nc3nc(CN(C)Cc4ccccc4)cc(=O)n3[nH]2)c1,active
15,Cc1ccc(Cn2c(CCNC(=O)Nc3cc(C)ccc3C)nc3cccnc32)cc1,inactive
16,Cc1nc(N2CCCCC2)ncc1C(=O)N1CCC2(CCN(C)C2)CC1,inactive
17,Cc1ccc(-c2cc(Nc3ccc(C(N)=O)cc3)nc(C)n2)cc1,inactive
18,COc1ccc(N2C(=O)CCS2(=O)=O)cc1S(=O)(=O)Nc1ccc(C(C)C)cc1,inactive
19,COc1ccc(CNc2nc3nc(CNc4ccc(Br)cc4)cc(=O)n3[nH]2)cc1,inactive
20,CCc1ccc(S(=O)(=O)Nc2ccc(Sc3c(CC)c(C)nc4ncnn34)cc2)cc1,active
21,Cc1nnnn1CCCN1CCC(Cc2cccc(C(=O)O)c2)CC1,inactive
22,CCn1ccc(-c2n[nH]c(=O)n2Cc2ccccc2F)n1,inactive

row,SMILES,outcome
1,COc1ccccc1C(=O)Nc1cc(C)nn1-c1ncnc2c1cnn2-c1ccc(C)cc1C,inactive
2,Cc1nc(C(C)C)sc1CNC(=O)c1cn(CC2CCCNC2)nn1 (stereo unspecified),inactive
3,Cc1noc(C)c1S(=O)(=O)N1CC(c2cccnc2)C1,inactive
4,CCc1cc(Sc2ccccc2NC(=O)c2cccc(Cl)c2)n2nc(C)nc2n1,active
5,Cc1ccc(C(=O)Nc2nc3n(n2)C(c2ccccc2)C=C(c2ccc(Cl)cc2)N3)cc1 (stereo unspecified),inactive
6,O=C(c1ccncc1)N1CC[C@@H](c2ccc3ccccc3c2)[C@H](O)C1,inactive
7,CCn1c(=O)n(-c2ccc(C)c(C)c2)c2nc(-c3cccc(F)c3F)nc(C(N)=O)c21,inactive
8,CCn1cc(CN2CCN(C)C3(CCN(C(=O)c4ccco4)CC3)C2)cn1,inactive
9,Cc1ccc(-c2cc(N3CCN(S(=O)(=O)c4ccccc4)CC3)ncn2)cc1,inactive
10,Cc1cc(C)cc(Nc2nc(N3CCOCC3)nc3c2cnn3-c2ccccc2)c1,inactive
11,O=C(NCc1ccccc1)c1nc(N2CCOCC2)c2oc3ccccc3c2n1,inactive
12,CCc1cc(Sc2ccccc2NC(=O)c2ccc(Br)cc2)n2nc(C)nc2n1,inactive
13,CSC(C)(C)CC(C)NCC(=O)Nc1ccccc1C (stereo unspecified),inactive
14,CCOCCCNC(=O)C1CCN(c2ccc(-c3ccc(C)cc3)nn2)CC1,inactive
15,Cc1cccc(-c2ncc(CNCCNC(=O)c3ccccc3Cl)cn2)c1,inactive
16,CCOC(=O)Cn1c(=O)n(-c2ccc(F)cc2)c2nc(-c3cccs3)nc(C(N)=O)c21,inactive
17,CCCC(=O)NC1CC(=O)N(c2ccc(OCC)cc2)C1 (stereo unspecified),inactive
18,CCc1cc(Sc2ccc(NC(=O)Cc3cccs3)cc2)n2ncnc2n1,inactive
19,CC(C)CN1CCOC(CCNC(=O)c2cncs2)C1 (stereo unspecified),inactive
20,COc1ccccc1-c1cc2n(C)c(C)c(CCC(=O)Nc3ccccc3F)c(=O)n2n1,inactive
21,CCOc1ccc(S(=O)(=O)NCCn2c(-c3ccccc3)nc3cccnc32)cc1,inactive
22,OCc1csc(N2CCC(CO)(Cc3ccccc3Cl)CC2)n1,inactive
